Test results as given in PubChem BioAssay (NCI).
The panel holds about 83,000 compounds, 20% with a hit somewhere; the sample as a whole holds those more often.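 Activity criterion: percent growth below 10, measured after cells in 96-well plates were exposed to a single compound concentration for 48 hours.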 Activity calls are given as the source filed them.

Legend:
Assay in all cases: NCI-60 one-dose screen, 48 h (100 = growth as untreated, 0 = no growth, -100 = all killed)
Conditions in all cases: 10 µM unless noted
[1] = system: NCI-H23 lung
[2] = system: NCI-H226 lung
[3] = system: NCI-H322M lung
[4] = system: HOP-62 NSCLC
[5] = system: NCI-H460 lung
[6] = system: HOP-92 NSCLC
[7] = system: NCI-H522 lung
[8] = system: A549/ATCC NSCLC
[9] = system: 786-0 renal
[10] = system: COLO 205 colon
[11] = system: DU-145 prostate
[12] = system: K-562 leukemia
[13] = system: MALME-3M melanoma
[14] = system: MDA-MB-231 breast
[15] = system: RXF 393 renal
[16] = system: SF-268 CNS
[17] = system: SF-295 CNS
[18] = system: SF-539 CNS
[19] = system: M14 melanoma

Measured: growth

Cn1c(=O)c2c(nc(Br)n2CC(=O)Nc2ccc(F)cc2)n(C)c1=O
inactive: [1] 95.8% | [2] 103% | [3] 111% | [4] 96.9% | [5] 109% | [6] 87.6% | [7] 81.3% | [8] 92.5% | [9] 95.3% | [10] 104% | [11] 109% | [12] 104% | [13] 103% | [14] 90.1% | [15] 108% | [16] 108% | [17] 108% | [18] 100% | [19] 99.7%

COC(=O)CCCCCn1c2ccccc2c2c3c(c4c5ccccc5[nH]c4c21)C(=O)N(O)C3=O
active: [7] -60%
inactive: [1] 44.1% | [2] 74.4% | [3] 62.4% | [4] 26% | [5] 33.4% | [6] 79.4% | [8] 80.3% | [9] 76.6% | [10] 36.5% | [11] 80.6% | [12] 23.8% | [13] 96% | [14] 41.8% | [15] 64.9% | [16] 45.6% | [17] 59.6% | [18] 25.3% | [19] 39.5%

c1ccc(CN2C(c3ccccc3)=Nc3ccccc3C2c2c[nH]c3ccccc23)cc1 (configuration not stated)
inactive: [1] 27.4% | [2] 59.3% | [3] 60.6% | [4] 47.1% | [5] 43.4% | [7] 51.7% | [8] 65.5% | [9] 46.7% | [10] 18.3% | [11] 85.4% | [13] 55.1% | [14] 26.7% | [15] 42.9% | [16] 71.2% | [17] 45.6% | [18] 58.1% | [19] 28.9%
active: [6] -2.7% | [12] 4.88%

COc1ccc(-c2nc(Nc3ccc(-c4nc5ccccc5[nH]4)cc3)nc(N3CCOCC3)n2)cc1
inactive: [1] 11.3% | [2] 17.1% | [3] 27% | [7] 11.9% | [8] 11.2% | [11] 38.5% | [16] 34.1%
active: [4] -27.3% | [5] 0.132% | [6] -6.57% | [9] -60% | [10] -43.7% | [12] -22% | [13] -65.7% | [14] 5.74% | [15] -67.5% | [17] -63.5% | [18] 0.307% | [19] -7.64%

COC(=O)[C@]12CC[C@@H](C)[C@H](C)[C@@H]1C1=CC[C@@H]3[C@@]4(C)CC(=O)[C@H](OC(=O)c5ccco5)[C@@]5(C)COC(=C45)C[C@@]3(C)[C@]1(C)CC2
active: [5] 9.59% | [9] 6.39% | [10] -40.6%
inactive: [1] 33.5% | [2] 23.6% | [3] 53.7% | [4] 34.4% | [6] 60.6% | [7] 26.9% | [8] 25% | [11] 37.9% | [12] 23.7% | [13] 21.9% | [14] 40.4% | [15] 44.5% | [16] 40.7% | [17] 35.6% | [18] 39% | [19] 22.2%

Nc1ccc(Cl)cn1
inactive: [1] 97.7% | [2] 95% | [3] 104% | [4] 95% | [5] 105% | [6] 87% | [7] 82.9% | [8] 87.7% | [9] 106% | [10] 108% | [11] 106% | [12] 107% | [13] 99.7% | [14] 101% | [15] 113% | [16] 100% | [17] 97.3% | [18] 96.4% | [19] 105%

COC(=O)[C@]12CC[C@@H](C)[C@H](C)[C@@H]1C1=CC[C@@H]3[C@@]4(C)C(c5ncon5)=C[C@@](C)(CO)C4=CC[C@@]3(C)[C@]1(C)CC2
active: [1] -26.2% | [2] -34.7% | [4] -8.97% | [5] -33.4% | [6] -49.9% | [7] -77.5% | [9] -23.8% | [10] -46% | [11] -71.5% | [12] -21.2% | [13] -73.6% | [14] -49.3% | [15] -73.2% | [16] -7.68% | [17] -46.8% | [18] -86.2% | [19] -58.5%
inactive: [3] 21.8% | [8] 29.5%

O=S(=O)(NCCNc1cc(-c2cn(-c3ccccc3)nc2-c2cccc(O)c2)ccn1)c1ccc(F)cc1
inactive: [1] 33.6% | [2] 45.1% | [3] 58.7% | [4] 48% | [5] 22.9% | [6] 35.7% | [8] 26.9% | [11] 55.3% | [13] 14.5% | [15] 35% | [16] 40.4% | [17] 10.4% | [18] 44.4% | [19] 14.2%
active: [7] 4.98% | [9] -9.01% | [10] -49.3% | [12] 1.3% | [14] -9.05%
